A short description of assay [1]: antimalarial activity against Dd2 strain (AID 2302;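 active means growth inhibition above 50% at the single 2 µM test dose, taken to imply half-maximal potency below 2 µM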;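 further: 0% = DMSO untreated growth and 100% = chloroquine plus artemisinin killed control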). The settings on record: P. falciparum Dd2 in RBCs, LDH growth readout, 72 h; at 2 µM; hits give high values.
A short description of assay [2]: HepG2 cytotoxicity, primary screen, cytotoxicity control for P. falciparum antimalarial project, cell-based, ATP luminescence (AID 2303;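 active means inhibition above 50%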;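 further: 0% = DMSO wells and 100% = digitonin-killed cells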). To be noted: HepG2 viability, 24-48 h, at 10 µM, hits give high values.
Assay [3] has as its target L-lactate dehydrogenase (Plasmodium falciparum (isolate CDC / Honduras)) (UniProt Q27743). Briefly: PfLDH activity inhibition – cell lysate, 3D7 strain, counter-screen for P. falciparum growth inhibition project (AID 2304).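 Further: 0% = vehicle and 100% = reference inhibitor.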 The settings on record: P. falciparum 3D7 crude extract, LDH APAD/NBT absorbance; at 2 µM; hits give high values.
Assay [4] in a line: inhibition of 3D7 malaria parasite growth – strain 3D7 (AID 2306).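 Further: 0% = DMSO wells and 100% = chloroquine plus artemisinin control wells.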 The settings on record: P. falciparum 3D7 erythrocytic growth, LDH absorbance, 72 h; at 2 µM; hits give high values.
For assay [5], the target named is Calcium-dependent protein kinase 1 (Plasmodium falciparum (isolate 3D7)) (UniProt P62344). Kind of assay: PfCDPK1 kinase inhibitors, biochemical, TCAMS library (AID 1159585; cut-off not given, nearly all actives have IC50 up to about 0.98 µM;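 further: inhibitors leave more ATP so luminescence rises with inhibition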). To be noted: recombinant PfCDPK1, Kinase-Glo ATP depletion luminescence.
The target of assay [6] is Plasmodium falciparum protein kinase 6 (PK6, PF3D7_1337100) (UniProt Q8IDW1). Briefly: PfPK6 kinase inhibitors, biochemical, TCAMS library (AID 1159586). The settings on record: recombinant PfPK6, Kinase-Glo ATP depletion luminescence.
In assay [7] the target is Protein kinase 7 (PK7), Plasmodium falciparum 3D7 (PF3D7_0213400) (UniProt Q7YTF7). Briefly: inhibition of Plasmodium PK7 catalytic activity – biochemical, TCAMS antimalarial set, Kinase-Glo luminescence (AID 1159587). The settings on record: recombinant PfPK7, Kinase-Glo ATP depletion luminescence.
For assay [8], the target named is Calcium-dependent protein kinase 4 (Plasmodium falciparum (isolate 3D7)) (UniProt Q8IBS5). Briefly: PfCDPK4 kinase inhibitors, biochemical, TCAMS library (AID 1159588; cut-off not given, nearly all actives have IC50 up to about 0.91 µM). The settings on record: recombinant PfCDPK4, Kinase-Glo ATP depletion luminescence.

The structures appear in SMILES notation. A number with no mark means an inactive call. For some of these results: Potency and affinity values are given separately. Active and inactive are the calls of the source. Unless noted, how the calls were made is not given here.

Chain of Protein kinase 7 (PK7), Plasmodium falciparum 3D7 (PF3D7_0213400) (Q7YTF7 1-343): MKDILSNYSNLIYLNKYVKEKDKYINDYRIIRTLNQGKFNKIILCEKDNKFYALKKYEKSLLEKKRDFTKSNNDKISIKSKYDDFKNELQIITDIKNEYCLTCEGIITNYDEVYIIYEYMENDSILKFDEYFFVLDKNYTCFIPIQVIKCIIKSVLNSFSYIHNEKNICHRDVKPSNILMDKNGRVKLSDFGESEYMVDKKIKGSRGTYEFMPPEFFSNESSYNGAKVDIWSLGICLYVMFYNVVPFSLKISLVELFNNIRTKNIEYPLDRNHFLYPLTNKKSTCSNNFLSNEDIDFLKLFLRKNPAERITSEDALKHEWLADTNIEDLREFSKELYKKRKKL
Chain of Calcium-dependent protein kinase 1 (Plasmodium falciparum (isolate 3D7)) (P62344 whole entry, looked up): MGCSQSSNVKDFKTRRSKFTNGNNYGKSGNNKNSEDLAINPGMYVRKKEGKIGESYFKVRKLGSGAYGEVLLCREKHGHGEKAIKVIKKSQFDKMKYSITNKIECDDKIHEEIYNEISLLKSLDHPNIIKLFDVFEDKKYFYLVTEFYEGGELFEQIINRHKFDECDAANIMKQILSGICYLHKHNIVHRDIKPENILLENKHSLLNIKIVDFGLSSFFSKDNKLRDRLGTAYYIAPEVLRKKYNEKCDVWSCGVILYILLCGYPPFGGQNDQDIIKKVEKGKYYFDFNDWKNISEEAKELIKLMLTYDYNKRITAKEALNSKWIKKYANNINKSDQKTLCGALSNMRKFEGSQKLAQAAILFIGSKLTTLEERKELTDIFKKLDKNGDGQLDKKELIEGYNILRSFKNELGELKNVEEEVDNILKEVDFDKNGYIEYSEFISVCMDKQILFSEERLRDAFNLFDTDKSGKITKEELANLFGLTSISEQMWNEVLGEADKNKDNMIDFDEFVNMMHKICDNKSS
Chain of L-lactate dehydrogenase (Plasmodium falciparum (isolate CDC / Honduras)) (Q27743 whole entry, looked up): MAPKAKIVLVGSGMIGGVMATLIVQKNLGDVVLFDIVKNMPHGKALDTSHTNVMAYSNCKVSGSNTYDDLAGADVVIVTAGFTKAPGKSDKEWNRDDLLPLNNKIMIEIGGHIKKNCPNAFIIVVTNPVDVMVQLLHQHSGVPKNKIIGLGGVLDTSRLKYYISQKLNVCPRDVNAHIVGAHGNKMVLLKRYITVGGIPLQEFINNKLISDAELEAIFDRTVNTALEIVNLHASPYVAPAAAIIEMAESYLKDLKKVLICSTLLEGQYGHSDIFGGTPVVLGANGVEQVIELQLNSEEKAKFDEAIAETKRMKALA
Chain of Plasmodium falciparum protein kinase 6 (PK6, PF3D7_1337100) (Q8IDW1 1-305): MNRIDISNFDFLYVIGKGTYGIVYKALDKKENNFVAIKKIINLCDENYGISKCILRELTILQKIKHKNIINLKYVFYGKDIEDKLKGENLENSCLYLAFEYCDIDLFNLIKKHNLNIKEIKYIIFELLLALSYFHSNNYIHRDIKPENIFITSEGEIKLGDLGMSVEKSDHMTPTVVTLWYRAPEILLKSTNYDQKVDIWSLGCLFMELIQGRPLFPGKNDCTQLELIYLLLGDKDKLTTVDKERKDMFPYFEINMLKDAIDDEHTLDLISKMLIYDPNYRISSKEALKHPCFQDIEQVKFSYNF
Chain of Calcium-dependent protein kinase 4 (Plasmodium falciparum (isolate 3D7)) (Q8IBS5 whole entry, looked up): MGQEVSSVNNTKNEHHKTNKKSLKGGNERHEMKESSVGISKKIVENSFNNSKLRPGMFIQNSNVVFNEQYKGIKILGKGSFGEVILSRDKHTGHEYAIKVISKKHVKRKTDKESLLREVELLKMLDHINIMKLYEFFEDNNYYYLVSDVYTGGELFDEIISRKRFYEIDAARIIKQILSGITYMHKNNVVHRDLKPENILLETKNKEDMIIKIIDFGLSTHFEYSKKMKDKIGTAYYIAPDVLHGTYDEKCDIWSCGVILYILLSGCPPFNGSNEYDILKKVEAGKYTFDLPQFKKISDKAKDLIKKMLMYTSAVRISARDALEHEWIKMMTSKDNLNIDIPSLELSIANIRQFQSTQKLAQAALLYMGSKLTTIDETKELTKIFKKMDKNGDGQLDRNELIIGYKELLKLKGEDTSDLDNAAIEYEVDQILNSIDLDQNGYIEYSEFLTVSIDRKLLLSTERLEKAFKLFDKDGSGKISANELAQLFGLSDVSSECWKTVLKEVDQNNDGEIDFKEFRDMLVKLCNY

As to `COc1ccc(C(=O)[C@H]2C[C@@H]2CN2CC=C(c3c(C)[nH]c4ccccc34)CC2)cc1`, the figures for the growth inhibition in assay [1] and in assay [4] were 94% (active) and 96% (active), respectively. For the same molecule, the figures for the inhibition in assay [2] and in assay [3] were 16% and -6%, respectively. Further, the result in assay [5], in assay [6], in assay [7] and in assay [8] was inactive.
Regarding `COc1coc(C(=O)NC2CCN(CC3(c4ccc(Cl)cc4)CCC3)CC2)c1OC`, the growth inhibition in assay [1] and in assay [4] was 96% (active) throughout. For the same molecule, the figures for the inhibition in assay [2] and in assay [3] were 2% and -3%, respectively. Besides, the result in assay [5], in assay [6], in assay [7] and in assay [8] was inactive.
In the case of `CO[C@@H]1C[C@@H](C(=O)Nc2ccccc2)N(c2ccc(C#N)c3ccccc23)C1`, the results for the growth inhibition in assay [1] and in assay [4] were 100% (active) and 98% (active), respectively. The inhibition in assay [2] is 7%; in assay [3] it was 6%. Besides, the outcome in assay [5], in assay [6], in assay [7] and in assay [8] was inactive.
For `Oc1cccc(C2CCCN(Cc3cccc4cc[nH]c34)C2)c1` (centres undefined), the growth inhibition is 82% (active) in assay [1] and 101% (active) in assay [4]. Moreover, the inhibition in assay [2] was 16%; in assay [3], -2%. The result in assay [5], in assay [6], in assay [7] and in assay [8] was inactive.
On to `Oc1ccc(CN2CCN(CCOC(c3ccccc3)c3ccccc3)CC2)cc1Cl`, for which the growth inhibition in assay [1] was 77% (active); in assay [4], 98% (active). The inhibition in assay [2] is 7%; in assay [3], 1%. Also, the result in assay [5], in assay [6], in assay [7] and in assay [8] was inactive.
For `Cc1[nH]c2cc(Cl)ccc2c1C1=CCN(CCCCC2(C)C(=O)Nc3c(F)cccc32)CC1` (centres undefined), the results for the growth inhibition in assay [1] and in assay [4] were 74% (active) and 90% (active), respectively. Moreover, the inhibition was 14% in assay [2] and 3% in assay [3]. The result in assay [5], in assay [6], in assay [7] and in assay [8] was inactive.
With `Cc1c(C)c2c(c(C)c1O)CC[C@@](C)(C(=O)N1CCC(CN3CCC(c4c[nH]c5ccccc45)CC3)CC1)O2`, the growth inhibition in assay [1] was 90% (active); in assay [4] it was 98% (active). Further, the inhibition in assay [2] was 21%; in assay [3], 3%. The outcome in assay [5], in assay [6], in assay [7] and in assay [8] was inactive.
In the case of `CC(=O)N(Cc1cccc(-c2ccc(CNCCc3ccccc3)cc2)c1)C1CCN(Cc2ccccc2)CC1`, the figures for the growth inhibition in assay [1] and in assay [4] were 50% (active) and 99% (active), respectively. In addition, the inhibition was 32% in assay [2] and -5% in assay [3]. In addition, the outcome in assay [5], in assay [6], in assay [7] and in assay [8] was inactive.
`CC(Cc1ccc(NC(=O)[C@H](C)NCCc2cccc(Cl)c2)cc1)NCCc1cccc(Cl)c1` (some centres undefined): the values for the growth inhibition in assay [1] and in assay [4] were 54% (active) and 100% (active), respectively. Also, the inhibition was 99% (active) in assay [2] and 2% in assay [3]. In addition, the result in assay [5], in assay [6], in assay [7] and in assay [8] was inactive.
`C[C@@H](NC(C)(C)C)[C@H](O)c1ccc(Cl)c(C(F)(F)F)c1`: the growth inhibition in assay [1] and in assay [4] was 97% (active) each time. Also, the inhibition in assay [2] was -1%; in assay [3] it was -6%. In addition, the outcome in assay [5], in assay [6], in assay [7] and in assay [8] was inactive.
As to `CNCCN(C)C(=O)Oc1c(Br)c(C)nc(C)c1-c1ccc(Oc2ccc(OC(F)(F)F)cc2)cc1`, the growth inhibition in assay [1] and in assay [4] was 98% (active) each time. Besides, the results for the inhibition in assay [2] and in assay [3] were 19% and 2%, respectively. The result in assay [5], in assay [6], in assay [7] and in assay [8] was inactive.
For the molecule `CC[C@H]1CN2CC[C@@H]1C[C@H]2[C@H](O)c1cc(-c2cc(Cl)cc(Cl)c2)nc2ccc(OC)cc12`, the values for the growth inhibition in assay [1] and in assay [4] were 97% (active) and 99% (active), respectively. The inhibition is 0% in assay [2] and -1% in assay [3]. Also, the result in assay [5], in assay [6], in assay [7] and in assay [8] was inactive.
As for `CCCCCCCc1cc(O)c2c3c(c(=O)oc2c1)CN(C)CC3`, the values for the growth inhibition in assay [1] and in assay [4] were 100% (active) and 97% (active), respectively. The inhibition in assay [2] was -5%; in assay [3], 3%. The result in assay [5], in assay [6], in assay [7] and in assay [8] was inactive.
Turning to `O=C(O)c1ccc2nc(-c3ccc(-c4ccccc4)cc3)n(C3CCN(Cc4ccc(-c5ncc[nH]5)cc4)CC3)c2c1`, the figures for the growth inhibition in assay [1] and in assay [4] were 99% (active) and 91% (active), respectively. Also, the inhibition in assay [2] was 3%; in assay [3], 1%. For the same molecule, the outcome in assay [5], in assay [6], in assay [7] and in assay [8] was inactive.
In the case of `COC(=O)c1ccc(CC(C)NCC(O)c2cccc(Cl)c2Cl)cc1` (centres undefined), the growth inhibition in assay [1] and in assay [4] was 98% (active) throughout. The inhibition in assay [2] is -1%; in assay [3], -6%. For the same molecule, the result in assay [5], in assay [6], in assay [7] and in assay [8] was inactive.
Regarding `C[C@H](Cc1ccc(OCCCCCCOc2ccccc2)cc1)NC[C@H](O)c1cccc(Cl)c1`, the growth inhibition in assay [1] was 99% (active); in assay [4] it was 93% (active). The inhibition is 21% in assay [2] and 7% in assay [3]. In addition, the result in assay [5], in assay [6], in assay [7] and in assay [8] was inactive.
Consider `Cc1[nH]c2c(C)cc(NS(C)(=O)=O)cc2c1C1CCN(CC2CCN(C(=O)/C=C/c3ccc(Cl)c(Cl)c3)CC2)CC1`, for which the growth inhibition in assay [1] is 99% (active); in assay [4], 100% (active). Further, the inhibition in assay [2] is 33%; in assay [3], 1%. Further, the outcome in assay [5], in assay [6], in assay [7] and in assay [8] was inactive.
With `Cc1cc(N)nc2ccc(CNCCc3ccccc3Br)cc12`, the growth inhibition in assay [1] is 77% (active); in assay [4] it was 102% (active). Moreover, the figures for the inhibition in assay [2] and in assay [3] were 28% and 7%, respectively. Also, the result in assay [5], in assay [6], in assay [7] and in assay [8] was inactive.
Take `C#CCN1CCC2=C(C1)c1c(O)cc(C(C)C(C)CCc3ccc(F)cc3)cc1OC2(C)C` (centres undefined): the growth inhibition in assay [1] was 99% (active); in assay [4], 100% (active). For the same molecule, the figures for the inhibition in assay [2] and in assay [3] were 10% and 3%, respectively. Moreover, the outcome in assay [5], in assay [6], in assay [7] and in assay [8] was inactive.
With `CC(C)CNCc1cccc(-c2cccc(CN(C(=O)NC3CCCCC3)C3CCN(Cc4ccccc4)CC3)c2)c1`, the growth inhibition in assay [1] is 87% (active); in assay [4], 97% (active). For the same molecule, the results for the inhibition in assay [2] and in assay [3] were 32% and 8%, respectively. Further, the outcome in assay [5], in assay [6], in assay [7] and in assay [8] was inactive.
Regarding `O=C(/C=C/c1ccc(Cl)c(Cl)c1)NCCC1CCC(N2CCC(c3c[nH]c4ccccc34)CC2)CC1` (centres undefined), the growth inhibition is 99% (active) in assay [1] and 102% (active) in assay [4]. For the same molecule, the inhibition in assay [2] is 91% (active); in assay [3], -1%. Besides, the outcome in assay [5], in assay [6], in assay [7] and in assay [8] was inactive.
Consider `CCCCCc1cc(O)c2c(c1)OC(C)(C)CC2C1=CCN(Cc2ccccc2)CC1` (centres undefined), for which the growth inhibition in assay [1] was 79% (active); in assay [4], 99% (active). For the same molecule, the inhibition was 15% in assay [2] and -5% in assay [3]. In addition, the result in assay [5], in assay [6], in assay [7] and in assay [8] was inactive.
`CC(C)N(C)C(=O)n1cnc(S(=O)(=O)C2C[C@@H]3CC[C@H]2C3)n1` (some centres undefined): the growth inhibition is 96% (active) in assay [1] and 97% (active) in assay [4]. Also, the results for the inhibition in assay [2] and in assay [3] were 26% and 6%, respectively. The outcome in assay [5], in assay [6], in assay [7] and in assay [8] was inactive.

Source of the values: PubChem BioAssay.
